Results: PubChem BioAssay (NCI)
About 83,000 compounds went through this panel and 20% of them were active in at least one assay; those are over-represented in the sample as a whole.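 Testing used 96-well plates and a 48-hour single-concentration exposure. Example: -40 means 40% of the starting cells died.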 Unmarked numbers belong to inactive results. Active and inactive are the calls of the source. The calls were made as follows: active = growth percent below 10; inactive = the rest.

tested on: SK-MEL-28 melanoma; assay: NCI-60 one-dose screen, 48 h (100 = growth as untreated, 0 = no growth, -100 = all killed); details: 10 µM unless noted

| Structure (SMILES) | growth |
| --- | --- |
| COc1cc(-c2ccc[nH]2)[nH]c1/C=C1\N=C(C)C(CC(=O)OCC(C)(C)C)=C1C | -78.2% (active) |
| N#Cc1c(-c2ccc(Br)cc2)nc2c(N=Nc3ccc(S(N)(=O)=O)cc3)c(N)nn2c1N | 63.2% |
| O=[N+]([O-])c1ccccc1Nc1ccc2ccccc2c1 | 101% |
| c1ccc(Nc2nc3c(s2)CCc2c[nH]cc2-3)nc1 | 110% |
| COc1ccc2cc(C(=O)N3CCC([C@@H](C)C(=O)NCc4ccc5c(c4)OCO5)CC3)[nH]c2c1 | 77.8% [50 µM] |
| Nc1cc(C(=O)O)cc(-n2c(O)c(C=C3N=c4ccccc4=N3)sc2=S)c1 | 104% |
| CC1(C)N=C(N)N=C(N)N1c1cc(Cl)ccc1Cl | 106% |
| CC/C(=C(\c1ccc(Cl)cc1)c1ccc(OCCN2CCCCC2)cc1)c1ccc(O)cc1 | -63.4% (active) |
| O=C1O[C@@H](c2ccccc2Cl)[C@@H]2c3cc4c(cc3CCN12)OCO4 | 118% |
| C=CCn1cc(-c2nc3ccccc3s2)c2cc(-c3ccc4c5c(cccc35)C(=O)N(CCO)C4=O)ccc21 | 110% |
| CCOC(=O)C#Cc1c(C(=O)OCC)nnn1[C@@H]1O[C@H](COC)[C@@H](OC)[C@H]1OC | 96.3% |
| O=C(/C=C/c1ccccc1Cl)c1cccc(OCCCCOc2cccc(C(=O)/C=C/c3ccccc3Cl)c2)c1 | 99.7% |
| Nc1nc2ccccc2c2c(=O)c3cc(Cl)ccc3sc12 | 109% |
| C=CC(=O)Nc1cccc(Oc2nccc(Nc3nnc(-c4ccc(Br)cc4)s3)n2)c1 | 108% |
